Assay results from PubChem BioAssay (NCATS).
Records with an inconclusive call do not appear. Active and inactive are the calls of the source. The call rests on the fitted dose curve; in most records, active means well fitted inhibition curve with a large enough effect; inconclusive means small, poorly fitted or top-dose-only effect; inactive means flat fitted curve, though single readings scatter.

biological target: Aldehyde dehydrogenase, mitochondrial (Homo sapiens) (UniProt P05091); assay: qHTS for Inhibitors of the Aldehyde Dehydrogenase Family (ALDH2) Primary screen (AID 2061308); conditions: ALDH2 enzyme inhibition qHTS, 1536-well; series mostly up to 56 µM; activity change, negative = inhibition: at the top concentration; further: nearly all actives have a fitted effect of over 55% in size;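 on activity change, negative = inhibition: plate controls were vehicle for no effect and reference inhibitor for full effect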
Potency means the concentration at half of the fitted maximal effect.

Structure (SMILES) | activity change, negative = inhibition | Potency
CCCCN(C)C(=O)Cn1nc(-c2ccccc2C)ccc1=O | -6.45% (inactive) | 
COc1cccc(OC)c1C1=Nn2c(nnc2-c2ccccc2O)SC1 | 2.59% (inactive) | 
N=c1c2c(ccn1Cc1ccccc1)Oc1ccc3ccccc3c1C2c1ccccc1 (stereo not given) | 3.21% (inactive) | 
COc1cccc(NC(=S)N2CCN(c3ccccc3C(F)(F)F)CC2)n1 | -12.1% (inactive) | 
CCNC(=O)c1ccc(-c2ccc3ncnc(NCC4CCCO4)c3c2)o1 (stereo not given) | 1.21% (inactive) | 
COc1ccc(C[C@H](N)C(=O)N[C@@H]2[C@H](O)[C@H](n3cnc4c(N(C)C)ncnc43)O[C@@H]2CO)cc1 | -6.36% (inactive) | 
C=C1[C@@H](C)[C@H]2[C@H](Cc3c[nH]c4ccccc34)NC(=O)[C@]23C(=O)/C=C/C(=O)[C@H](O)/C(C)=C\[C@@H](C)C/C=C/[C@H]3[C@@H]1O |  | 11.2 µM (active)
CCN(CC)CCCCn1c(-c2ccccc2)nc2c(NCCOC)nc(C)nc21 | 14.9% (inactive) | 
Cc1ccc(NS(=O)(=O)c2cc3c(cc2F)NC(=O)CC3)cc1C | -18.1% (inactive) | 
CC(C)C[C@H](C(=O)O)c1cc(-c2ccc(C(F)(F)F)cc2)cc(-c2ccc(C(F)(F)F)cc2)c1 | -6.08% (inactive) | 
O=C(Nc1nc(-c2ccccc2)cs1)c1ccncc1NS(=O)(=O)c1ccc2c(c1)CCC2 | -9.79% (inactive) | 
O=C(Nc1ccc(-c2cn[nH]c2)cc1)Nc1nnc(-c2ccncc2)s1 | 5.2% (inactive) | 
COc1cccc(C2c3c(ncn(-c4ccccc4Br)c3=N)Oc3ccc4ccccc4c32)c1 (stereo not given) | -9.52% (inactive) | 
Cc1ccc(NC(=O)Nc2nnc(-c3ccncc3)s2)cc1C | 10.3% (inactive) | 
O=C(NCc1ccc(F)cc1)n1cc(P(=S)(c2ccccc2)c2ccccc2)c2ccccc21 | 0.678% (inactive) | 
